# Experimental data reported in PubChem BioAssay (NCATS).
# Inconclusive results are not listed. Values without a mark were called inactive. The source made the active and inactive calls. Calls follow the shape of the dose curve; as a rule, active = well fitted cell-killing curve with a large enough effect; inconclusive = small, poorly fitted or top-dose-only effect, or effect the other way; inactive = flat fitted curve, though single readings scatter.
# Test system: OV90
# Test: Primary qHTS to identify gynecologic anti-cancer compounds using libraries of approved drugs and bioactive compounds (AID 1345084); also: nearly all actives have a fitted effect of over 55% in size
# Conditions: Gynecologic cancer cell panel viability, ATPlite luminescence, 48 h; series mostly up to 57.5 µM; activity change, negative = cytotoxicity: at the top concentration
# Procedure, shortened: (§1)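 Luminescence from the ATPlite ATP-monitoring reagent indicates viable cell number; lower signal means cytotoxicity. Cells received compound 16 h after seeding and were exposed for 48 h across five concentrations.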
# % is scaled to controls: 0 for no effect and ±100 for the full control effect; potency is read from the fitted curve at half-maximal effect.
row,SMILES,"activity change, negative = cytotoxicity"
1,O=C1c2ccc(Nc3ccc(F)cc3F)cc2CCc2ccc(OCC(O)CO)cc21 (stereo unspecified),-4.26%
2,COC(=O)C1=COC(O[C@@H]2O[C@H](CO[C@@H]3O[C@H](COC(=O)/C=C\c4ccc(O)cc4)[C@@H](O)[C@H](O)[C@H]3O)[C@@H](O)[C@H](O)[C@H]2O)C2C(CO)=CCC12 (stereo partly specified),4.44% [at 25.3 µM]
3,CC1(C)OC[C@H](NC(=O)Nc2ccc(Br)cc2Br)[C@H](c2ccccc2)O1,7.66%
4,COc1ccc(C(=O)Nc2c(Cl)cncc2Cl)cc1OC1CCCC1,4.49%

# Test system: PA-1
# Test: as above
# Conditions: Gynecologic cancer cell panel viability, ATPlite luminescence, 48 h; series mostly up to 57.5 µM; activity change, negative = cytotoxicity: at the top concentration
# Procedure, shortened: as §1
SMILES,Potency,"activity change, negative = cytotoxicity"
CCCC1(CCC)CCC2(CCN(CCCN(CC)CC)C2)CC1,5.01 µM (active),–
Cn1ncc(Cl)c1-c1cc(C(=O)N[C@H](CN)Cc2cccc(F)c2)sc1Cl,25.1 µM (active),–
O=C(NCCCN1CCC2(CC1)OCc1ccccc12)[C@H]1CCCN1Cc1ccccc1,–,-7.98%
CC(C)c1cc(-c2ccc(F)c3ccccc23)nc(N)n1,–,13.1%
CC(=O)OC1CC2(C)C(CCC(C)C23Cc2c(O)cc(CO)c(C=O)c2O3)C(C)(C)C1O (stereo unspecified),–,-11.5% [at 25.3 µM]
CC(C)Oc1ccc(-c2cnc3c(-c4ccnc5ccccc45)cnn3c2)cc1,–,1.78%
CC(=O)N[C@H]1[C@H](O[C@H]2CC[C@@]3(C)C(CC[C@]4(C)C3CC=C3C5CC(C)(C)CC[C@]5(C(=O)O)C(O)C[C@]34C)C2(C)C)O[C@H](CO[C@@H]2O[C@H](C)[C@H](O)[C@H](O)[C@H]2O[C@@H]2OC[C@@H](O)[C@H](O)[C@H]2O)[C@@H](O)[C@@H]1O (stereo partly specified),–,4.44% [at 11.6 µM]
Cc1cc(C)nc(SCC(=O)Nc2ncc(Cc3cccc4ccccc34)s2)n1,–,7.32%
COc1cccc(CN(C(=O)CC(C)(C)C)[C@H]2C[C@H](C(=O)N3CCNCC3)N(Cc3ccc4c(c3)OCO4)C2)c1,–,-10.8%
Fc1ccc(N2CCN(CCC3OCCc4ccccc43)CC2)cc1 (stereo unspecified),–,-8.55%
O=C(NCc1ccccc1)c1ccc2c(=O)n(-c3cccc(C(F)(F)F)c3)c(=S)[nH]c2c1,–,0.671%
CN[C@@H]1[C@H](O[C@H]2[C@H](O[C@@H]3[C@@H](O)[C@H](O)[C@@H](N=C(N)N)[C@H](O)[C@H]3N=C(N)N)O[C@@H](C)[C@]2(O)CO)O[C@@H](CO)[C@H](O)[C@H]1O,–,9.59%
CC1CCC(=O)CC(SCC(O)C(=O)O)CCC(=O)O1 (stereo unspecified),–,-14.4%
C=C1CC[C@H]2C(=C)CC[C@H]3C(=C)C(=O)O[C@@H]3[C@@H]12,–,1.82%
C=C1C(=O)O[C@@H]2C=C(COC(C)=O)CC/C=C(\CO)CC[C@@H]12,–,-1.28% [at 38.5 µM]
CC(=O)OC1C(=O)C2C3OCC4=C3[C@@](C)(CC[C@@H]4O)CC[C@]2(C)[C@H]1C(C)C (stereo partly specified),–,-3.99% [at 38.5 µM]

SMILES,Potency,"activity change, negative = cytotoxicity"
O=c1[nH]c2cccc(N3CCN(Cc4ccc(-c5ccccc5)cc4)CC3)c2o1,–,-11.9%
Cc1nc(Nc2ccc(F)cc2)nc(N2CCc3ccccc3C2C)c1C (stereo unspecified),–,-8.34%
C[C@@H](O[C@H]1OCCN(Cc2nn(P(=O)(O)O)c(=O)[nH]2)[C@H]1c1ccc(F)cc1)c1cc(C(F)(F)F)cc(C(F)(F)F)c1,–,8.77% [at 25.3 µM]
COC(=O)C[C@H]1[C@]2(C)C3=C(C)[C@H](c4ccoc4)C[C@H]3O[C@@H]2[C@H](O)C2[C@](C)(C(=O)OC)C=CC(=O)[C@@]21C (stereo partly specified),–,-10.2% [at 25.3 µM]
CC(=O)c1ccc2c(c1)[C@H](NC(=O)c1ccc(F)c(Cl)c1)[C@H](O)C(C)(C)O2,–,7.73%
CC1OC(OC2C(O)COC(O[C@@H]3[C@@H](O)[C@@H](O)[C@H](OC4C(OC(=O)[C@]56CCC(C)(C)CC5C5=CCC7[C@@]8(C)C[C@H](O)[C@H](OC9OC(CO)C(O)C(O)C9O)[C@@](C)(CO)C8[C@H](O)C[C@@]7(C)[C@]5(C)CC6)OCC(O)C4O)O[C@H]3C)C2O)C(O)C(O)C1O (stereo partly specified),–,0.113% [at 6.55 µM]
Cc1c(C(=O)NCc2cccnc2)nn(-c2ccc(Cl)cc2Cl)c1-c1ccc(Cl)cc1,–,-1.8%
C=C1CCC[C@]2(C)CC/C(=C(/CO)C(=O)OC)C[C@@H]12,–,12.7%
CC/C(C)=C/C(=O)OC1C(OC2(C)CCC3C(C4C(C)CCC42)C3(C)C)OC(C)C(O)C1O (stereo unspecified),–,18% [at 25.3 µM]
CC(C)[C@@H](c1ccc(C(F)(F)F)cc1CN(Cc1cc(C(F)(F)F)cc(C(F)(F)F)c1)c1nnn(C)n1)N1CCC(C(=O)O)CC1,–,-0.515%
O=C(O)c1ccc(S(=O)(=O)N(Cc2ccc(OC(F)(F)F)cc2)c2ncc(C(F)(F)F)cc2Cl)cc1,–,23.4%
COc1ccc(OC)c(-c2ccc(NC(=O)c3ccncc3F)cc2)c1,–,3.14%
C[C@H]1CC[C@@]2(OC1)O[C@H]1CC3C4CC[C@H]5C[C@@H](O)CC[C@]5(C)C4=CC(=O)[C@]3(C)[C@H]1[C@@H]2C (stereo partly specified),–,10.6% [at 25.3 µM]
O=C1c2ccc(Nc3ccc(F)cc3F)cc2CCc2ccc(OCC(O)CO)cc21 (stereo unspecified),–,21.9%
CC1(C)OC[C@H](NC(=O)Nc2ccc(Br)cc2Br)[C@H](c2ccccc2)O1,–,5.06%
COc1ccc(C(=O)Nc2c(Cl)cncc2Cl)cc1OC1CCCC1,–,3.45%
